Experimental data published in PubChem BioAssay (EPA / NIEHS).
Calls of active or inactive are those of the source. Rule for the calls: active = hit-call score of the fitted dose curve at least 0.9, where 1 is the maximum; inactive = score below 0.9.

Test: Tanguay_ZF_120hpf_ANY: Oregon State University Tanguay Lab 120 Hour Post-fertilization zebrafish Assay for Any Mortality and Malformation (AID 2284404)
In short: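 Dechorionated Tropical 5D wild-type embryos, one per well from 6 hpf, static exposure in sealed, dark plates at 28C until 120 hpf, 0.64% DMSO final. Brightfield scoring of mortality and malformations as binary presence/absence, pooling 13 morphology endpoints.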

SMILES | AC50 | outcome
O=P(O)(O)OCCC(F)(F)C(F)(F)C(F)(F)C(F)(F)C(F)(F)C(F)(F)F | 39.1 µM (active) | –
NC(=O)C(F)(F)C(F)(F)C(F)(F)C(F)(F)F | – | inactive
FC(F)(F)C(F)(F)C(F)(F)C(F)(F)C(F)(F)CCI | – | inactive
O=C(O)C(F)(F)C(F)(F)C(F)(F)C(F)(F)C(F)(F)C(F)(F)C(F)(F)C(F)(F)Cl | 39.8 µM (active) | –
FC(F)(F)C(F)(F)C(F)(F)C(F)(F)C(F)(F)C(F)(F)C(F)(F)C(F)(F)F | – | inactive
OCC(F)(F)C(F)(F)C(F)(F)C(F)F | – | inactive
FC(F)(F)C(F)(F)C(F)(F)C(F)(F)CCI | – | inactive
FC(F)(F)C(F)(F)C(F)(F)C(F)(F)C(F)(F)C(F)(F)C(F)(F)C(F)(F)CCS | – | inactive
FC(F)(F)C(F)(F)C(F)(F)C(F)(F)C(F)(F)C(F)(F)CC1CO1 (centres undefined) | – | inactive
O=C(O)C(F)(OC(F)(F)C(F)(OC(F)(F)C(F)(OC(F)(F)C(F)(F)C(F)(F)F)C(F)(F)F)C(F)(F)F)C(F)(F)F (centres undefined) | – | inactive
O=C(O)C(F)(OC(F)(F)C(F)(OC(F)(F)C(F)(F)C(F)(F)F)C(F)(F)F)C(F)(F)F (centres undefined) | – | inactive
O=C(O)C(F)(F)C(F)(F)C(F)(F)C(F)(F)F | – | inactive
N=C(N)C(F)(F)C(F)(F)C(F)(F)C(F)(F)C(F)(F)C(F)(F)C(F)(F)F | – | inactive
CC(C)(C)C(=O)CC(=O)C(F)(F)C(F)(F)C(F)(F)F | – | inactive
C=CC(=O)OCC(F)(F)C(F)(F)C(F)(F)C(F)(F)COC(=O)C=C | 14.2 µM (active) | –
O=C(O)C(F)(F)C(F)(F)C(F)F | – | inactive
Cc1ccc(S(=O)(=O)OCC(F)(F)C(F)(F)C(F)(F)C(F)(F)C(F)(F)C(F)F)cc1 | – | inactive

Test: CCTE_Padilla_ZF_Score.Craniofacial: CCTE's 144 Hour Post-fertilization zebrafish Assay Score for Craniofacial Malformation, Padilla Lab (AID 2284405)
In short: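 Wild-type zebrafish embryos (with chorions), one per well in 10% Hanks', were dosed at 6–8 hpf in sealed plates and kept at 26C. They were rinsed at 5 dpf. At 6 dpf two blinded assessors scored craniofacial malformations by brightfield stereomicroscopy.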

SMILES | outcome | AC50
O=P(O)(O)OCCC(F)(F)C(F)(F)C(F)(F)C(F)(F)C(F)(F)C(F)(F)F | inactive | –
NC(=O)C(F)(F)C(F)(F)C(F)(F)C(F)(F)F | inactive | –
FC(F)(F)C(F)(F)C(F)(F)C(F)(F)C(F)(F)CCI | inactive | –
O=C(O)C(F)(F)C(F)(F)C(F)(F)C(F)(F)C(F)(F)C(F)(F)C(F)(F)C(F)(F)Cl | – | 35.7 µM (active)
FC(F)(F)C(F)(F)C(F)(F)C(F)(F)C(F)(F)C(F)(F)C(F)(F)C(F)(F)F | inactive | –
OCC(F)(F)C(F)(F)C(F)(F)C(F)F | inactive | –
FC(F)(F)C(F)(F)C(F)(F)C(F)(F)CCI | inactive | –
FC(F)(F)C(F)(F)C(F)(F)C(F)(F)C(F)(F)C(F)(F)C(F)(F)C(F)(F)CCS | inactive | –
FC(F)(F)C(F)(F)C(F)(F)C(F)(F)C(F)(F)C(F)(F)CC1CO1 (centres undefined) | inactive | –
O=C(O)C(F)(OC(F)(F)C(F)(OC(F)(F)C(F)(OC(F)(F)C(F)(F)C(F)(F)F)C(F)(F)F)C(F)(F)F)C(F)(F)F (centres undefined) | inactive | –
FC(F)(Br)C(F)(F)C(F)(F)C(F)(F)C(F)(F)C(F)(F)Br | inactive | –
O=C(O)C(F)(OC(F)(F)C(F)(OC(F)(F)C(F)(F)C(F)(F)F)C(F)(F)F)C(F)(F)F (centres undefined) | inactive | –
O=C(O)C(F)(F)C(F)(F)C(F)(F)C(F)(F)F | inactive | –
N=C(N)C(F)(F)C(F)(F)C(F)(F)C(F)(F)C(F)(F)C(F)(F)C(F)(F)F | inactive | –
CC(C)(C)C(=O)CC(=O)C(F)(F)C(F)(F)C(F)(F)F | – | 30.3 µM (active)
C=CC(=O)OCC(F)(F)C(F)(F)C(F)(F)C(F)(F)COC(=O)C=C | inactive | –
O=C(O)C(F)(F)C(F)(F)C(F)F | inactive | –
Cc1ccc(S(=O)(=O)OCC(F)(F)C(F)(F)C(F)(F)C(F)(F)C(F)(F)C(F)F)cc1 | inactive | –
O=C(Cl)C(F)(F)C(F)(F)C(F)(F)C(F)(F)C(F)(F)C(F)(F)C(F)(F)C(F)(F)F | inactive | –
FC(F)(I)C(F)(F)C(F)(F)C(F)(F)I | – | 76.2 µM (active)
FC(F)(F)C(F)(F)C(F)(F)C(F)(F)C(F)(F)C(F)(F)CCS | inactive | –

Test: CCTE_Padilla_ZF_Score.Edema: CCTE's 144 Hour Post-fertilization zebrafish Assay Score for Edema Malformation, Padilla Lab (AID 2284406)
In short: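 Wild-type zebrafish embryos, one per well in Hanks' solution, dosed at 6-8 hpf, sealed and reared at 26C on a 14:10 h cycle; rinsed on 5 dpf. At 6 dpf, blinded assessors scored edema by stereomicroscopy.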

SMILES | outcome | AC50
O=P(O)(O)OCCC(F)(F)C(F)(F)C(F)(F)C(F)(F)C(F)(F)C(F)(F)F | inactive | –
NC(=O)C(F)(F)C(F)(F)C(F)(F)C(F)(F)F | inactive | –
FC(F)(F)C(F)(F)C(F)(F)C(F)(F)C(F)(F)CCI | – | 30.4 µM (active)
O=C(O)C(F)(F)C(F)(F)C(F)(F)C(F)(F)C(F)(F)C(F)(F)C(F)(F)C(F)(F)Cl | – | 36.6 µM (active)
FC(F)(F)C(F)(F)C(F)(F)C(F)(F)C(F)(F)C(F)(F)C(F)(F)C(F)(F)F | inactive | –
OCC(F)(F)C(F)(F)C(F)(F)C(F)F | inactive | –
FC(F)(F)C(F)(F)C(F)(F)C(F)(F)CCI | inactive | –
FC(F)(F)C(F)(F)C(F)(F)C(F)(F)C(F)(F)C(F)(F)C(F)(F)C(F)(F)CCS | inactive | –
FC(F)(F)C(F)(F)C(F)(F)C(F)(F)C(F)(F)C(F)(F)CC1CO1 (centres undefined) | inactive | –
O=C(O)C(F)(OC(F)(F)C(F)(OC(F)(F)C(F)(OC(F)(F)C(F)(F)C(F)(F)F)C(F)(F)F)C(F)(F)F)C(F)(F)F (centres undefined) | inactive | –
FC(F)(Br)C(F)(F)C(F)(F)C(F)(F)C(F)(F)C(F)(F)Br | inactive | –
O=C(O)C(F)(OC(F)(F)C(F)(OC(F)(F)C(F)(F)C(F)(F)F)C(F)(F)F)C(F)(F)F (centres undefined) | inactive | –
O=C(O)C(F)(F)C(F)(F)C(F)(F)C(F)(F)F | inactive | –
N=C(N)C(F)(F)C(F)(F)C(F)(F)C(F)(F)C(F)(F)C(F)(F)C(F)(F)F | inactive | –
CC(C)(C)C(=O)CC(=O)C(F)(F)C(F)(F)C(F)(F)F | – | 27.5 µM (active)
C=CC(=O)OCC(F)(F)C(F)(F)C(F)(F)C(F)(F)COC(=O)C=C | – | 4.88 µM (active)
O=C(O)C(F)(F)C(F)(F)C(F)F | inactive | –
Cc1ccc(S(=O)(=O)OCC(F)(F)C(F)(F)C(F)(F)C(F)(F)C(F)(F)C(F)F)cc1 | inactive | –
O=C(Cl)C(F)(F)C(F)(F)C(F)(F)C(F)(F)C(F)(F)C(F)(F)C(F)(F)C(F)(F)F | – | 10 µM (active)
FC(F)(I)C(F)(F)C(F)(F)C(F)(F)I | – | 24.3 µM (active)
FC(F)(F)C(F)(F)C(F)(F)C(F)(F)C(F)(F)C(F)(F)CCS | inactive | –
